The results in this text go back to publication PMC10726135, “HNF4α isoforms regulate the circadian balance between carbohydrate and lipid metabolism in the liver”.

Whole data set: some 18,000 sequences, median “log2 normalized intensity” near 0.39, cut for the highest 2% near 6.6. Many of the other results were omitted from the sample, so the highest values are more common in it than they were.

This experiment has as its target T1, HNF4alpha2 (COS-7 nuclear extract) (Homo sapiens, UniProt P41235 1-474).
T1 sequence: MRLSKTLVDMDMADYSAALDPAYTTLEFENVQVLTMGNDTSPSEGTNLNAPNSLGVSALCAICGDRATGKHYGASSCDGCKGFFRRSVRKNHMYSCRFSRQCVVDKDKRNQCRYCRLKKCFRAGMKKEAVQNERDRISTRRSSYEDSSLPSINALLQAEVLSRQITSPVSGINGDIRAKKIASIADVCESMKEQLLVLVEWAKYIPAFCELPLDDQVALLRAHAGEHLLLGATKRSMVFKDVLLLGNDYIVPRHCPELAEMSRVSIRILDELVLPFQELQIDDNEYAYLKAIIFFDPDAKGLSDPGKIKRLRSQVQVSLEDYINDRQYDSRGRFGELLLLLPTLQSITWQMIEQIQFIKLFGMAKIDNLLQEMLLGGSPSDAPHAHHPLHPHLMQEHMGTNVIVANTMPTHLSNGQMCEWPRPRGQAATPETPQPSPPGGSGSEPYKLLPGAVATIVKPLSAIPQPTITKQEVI
As to the kind of experiment: protein-binding microarray; COS-7 nuclear extract on double-stranded Agilent 4x180k PBM; binding buffer, salt, pH and temperature not given in the material; high values mean tight binding. Particulars: chain copies: 2; label: 3' end of strand 1 on the slide; dsDNA, one strand shown. In short, it runs like this: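 A custom Agilent SurePrint G3 4x180k array, spotted in quadruplicate with ~44,000 test sequences as ~60-nt oligonucleotides made double-stranded, was incubated with nuclear extracts. The extracts came from COS-7 cells transiently transfected by CaPO4 with a human HNF4α isoform expression vector. Bound HNF4α was imaged on an Agilent G2565CA scanner at 2-µm resolution, and the binding signal was taken as Agilent software's background-corrected, normalized gProcessedSignal.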
On to “GCCACATTCCCCGACTCCTGGGTGTGAGATGCCTAGGGAGATTAGAGTATCGGTCGA”, for which the binding signal was 0.517 log2 normalized intensity.

For the sequence “TGTGATGTGAAGAGTGTGGACTTTCACCTCGCCTAGGGAGATTAGAGTATCGGTCGA”, the binding signal worked out at 8.12 log2 normalized intensity.

Take “GAAATGGTGGACTTTGTAGCTCAAACAGTCGCCTAGGGAGATTAGAGTATCGGTCGA”: the binding signal was 3.13 log2 normalized intensity.

As to “GTCTAATTGTGCTGAGAGAGTCCTTGTTTGGCCTAGGGAGATTAGAGTATCGGTCGA”, the binding signal came to 1.63 log2 normalized intensity.

With “CATTCACATGACCTTTGTCCGTTCCTGCCTGCCTAGGGAGATTAGAGTATCGGTCGA”, the binding signal was 5.92 log2 normalized intensity.

Turning to “TCTGCAGACATGGACTCTGGGATCTCAGGGGCCTAGGGAGATTAGAGTATCGGTCGA”, the binding signal was 1.24 log2 normalized intensity.

Regarding “CATGCAATCACACTAATCTGTCAGAAAACCGCCTAGGGAGATTAGAGTATCGGTCGA”, the binding signal came to -0.731 log2 normalized intensity.

With “TTGAAAGTTTGGTGGACTTTGGCCGTGAAGGCCTAGGGAGATTAGAGTATCGGTCGA”, the binding signal was 6.79 log2 normalized intensity.

In the case of “GCTGGTTGCCCCTTTGACCCTCGGGCCTCCGCCTAGGGAGATTAGAGTATCGGTCGA”, the binding signal was 5.62 log2 normalized intensity.

As to “ACATGACCTTTGTCCGTTCCTGCCTGGAGCGCCTAGGGAGATTAGAGTATCGGTCGA”, the binding signal came out at 4.82 log2 normalized intensity.

For “ATGTGGTCAAAACTTTGTTTGAGTTCCAAAGCCTAGGGAGATTAGAGTATCGGTCGA”, the binding signal is 1.07 log2 normalized intensity.

As to “ATATTTTCTTTGTGCTATTTTTGGCTTGGTGCCTAGGGAGATTAGAGTATCGGTCGA”, the binding signal amounted to 2.13 log2 normalized intensity.

With “GAAACCCTAAACCTGCAAACCTTTGACCTTGCCTAGGGAGATTAGAGTATCGGTCGA”, the binding signal came out at 5.31 log2 normalized intensity.

In the case of “GGGGCAGAGTGAGCAGCACTTTTGGAGTTTGCCTAGGGAGATTAGAGTATCGGTCGA”, the binding signal came to 1.51 log2 normalized intensity.

Consider “GGGTCCTGGCAGCACCTGAAGAATTTGGACGCCTAGGGAGATTAGAGTATCGGTCGA”, for which the binding signal is 1.23 log2 normalized intensity.

Take “CCACTCTCATGGTCAATATTTTCTTTGTGCGCCTAGGGAGATTAGAGTATCGGTCGA”: the binding signal worked out at 1.63 log2 normalized intensity.

For the sequence “AGAGCTCAGAAGCCACCAGTGCAAATATAAGCCTAGGGAGATTAGAGTATCGGTCGA”, the binding signal came out at -0.972 log2 normalized intensity.

For “AGACCTTTGACATCACCTAACTTGTGGCTGGCCTAGGGAGATTAGAGTATCGGTCGA”, the binding signal was 0.674 log2 normalized intensity.

Take “AGTGTAAATATTTGAGGACACAAAGTGGACGCCTAGGGAGATTAGAGTATCGGTCGA”: the binding signal is 2.09 log2 normalized intensity.

For the sequence “ACTTTGGGGAAATGACCTTTGTCCAGCTGTGCCTAGGGAGATTAGAGTATCGGTCGA”, the binding signal amounted to 6.74 log2 normalized intensity.

Take “CTGGCTTTCATTCCACTGACTTGCAACCTTGCCTAGGGAGATTAGAGTATCGGTCGA”: the binding signal is 0.803 log2 normalized intensity.

“GACCTTTGCCCTCTGGCCCTTAAAGGCTTTGCCTAGGGAGATTAGAGTATCGGTCGA”: the binding signal turned out to be 6.99 log2 normalized intensity.

As to “TCATTGATGAGTGACCTTTGACCTCAGAGAGCCTAGGGAGATTAGAGTATCGGTCGA”, the binding signal was determined as 9.89 log2 normalized intensity.

On to “TGGTATGCTAGAGTACTTGGACTTTAACCTGCCTAGGGAGATTAGAGTATCGGTCGA”, for which the binding signal turned out to be 9.48 log2 normalized intensity.

For the sequence “TAGATAAGAGCTGAGGAAGTGCTGACCTTTGCCTAGGGAGATTAGAGTATCGGTCGA”, the binding signal worked out at 5.77 log2 normalized intensity.

With “CAGTCACAGCAGTGGACTTTGACCTTGGCAGCCTAGGGAGATTAGAGTATCGGTCGA”, the binding signal came to 10.2 log2 normalized intensity.

Consider “CTCTAGGGTAGATAAGGATGGATCAAAGGAGCCTAGGGAGATTAGAGTATCGGTCGA”, for which the binding signal stood at -0.461 log2 normalized intensity.

On to “AAGAGTCAAAGGGCAAAGGAATAAAATAGCGCCTAGGGAGATTAGAGTATCGGTCGA”, for which the binding signal came out at -0.272 log2 normalized intensity.

With “TTCTTTTTGAAGCAAAGCCTTTGAGCAGATGCCTAGGGAGATTAGAGTATCGGTCGA”, the binding signal was 0.819 log2 normalized intensity.

As to “AAAGGGGAAAAGGTCAAATACCAAAATGTGGCCTAGGGAGATTAGAGTATCGGTCGA”, the binding signal was found to be 1.8 log2 normalized intensity.

“TGCTCTCTCATGCCCTTTGCCTCCCTGCATGCCTAGGGAGATTAGAGTATCGGTCGA”: the binding signal was found to be 3.45 log2 normalized intensity.

As for “ACAGCACTGACCTTTGAGAGTCAACACTGAGCCTAGGGAGATTAGAGTATCGGTCGA”, the binding signal is 2.58 log2 normalized intensity.

With “TCTTATGTCCCTCCTGACCTTTGGACTTGAGCCTAGGGAGATTAGAGTATCGGTCGA”, the binding signal worked out at 10.3 log2 normalized intensity.

On to “TGGGCCCCACAGTGCATCTGATAAGGTTGTGCCTAGGGAGATTAGAGTATCGGTCGA”, for which the binding signal came out at 0.921 log2 normalized intensity.

With “CACTCAATGCAGCAGCATTGGACCCTCCCAGCCTAGGGAGATTAGAGTATCGGTCGA”, the binding signal is 5.46 log2 normalized intensity.

Consider “AAACTTTAGTAGTCCAAAGCTCAGATTGCCGCCTAGGGAGATTAGAGTATCGGTCGA”, for which the binding signal is 0.566 log2 normalized intensity.

“AGCTGGACTTTGAACTTCATGTGTGGTGCAGCCTAGGGAGATTAGAGTATCGGTCGA”: the binding signal was found to be 6.21 log2 normalized intensity.

“TGGACTTTGGTCCTGGTCAGACTTGCCACGGCCTAGGGAGATTAGAGTATCGGTCGA”: the binding signal was 4.5 log2 normalized intensity.

Consider “CTGCCAAAGCTCACAGATGTGGAATGAAACGCCTAGGGAGATTAGAGTATCGGTCGA”, for which the binding signal is -0.0699 log2 normalized intensity.

Turning to “CCAGATGATCTTTACCCTGGAATGCTGTTAGCCTAGGGAGATTAGAGTATCGGTCGA”, the binding signal amounted to 1.33 log2 normalized intensity.

Turning to “TAACTCAAAATCTGCTCTGTCCTGAGATGTGCCTAGGGAGATTAGAGTATCGGTCGA”, the binding signal amounted to 1.06 log2 normalized intensity.

For “CGCTCCCCGACCTCCTGCTGCAGCTCTGGGGCCTAGGGAGATTAGAGTATCGGTCGA”, the binding signal was determined as 0.0682 log2 normalized intensity.

In the case of “GCATGGAATGACTTTGGGGAAATGACCTTTGCCTAGGGAGATTAGAGTATCGGTCGA”, the binding signal was 7.23 log2 normalized intensity.
